Assay results as given in PubChem BioAssay (Tox21).
Unmarked numbers belong to inactive results. Results filed as inconclusive are left out. Entries that show only a call come without a potency. Active and inactive are the calls of the source. Unless noted, calls come from the whole dose curve; as a rule, active = well fitted curve in the direction sought with a large enough effect in the repeat runs; inconclusive = weak or mixed curves; inactive = no such curve, though single readings can be large; an effect the other way counts as inactive or inconclusive.

Columns and labels:
[1] = qHTS assay to identify small molecule agonists of the sonic hedgehog signaling (Shh) pathway (AID 1259368; calls by dose curve;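 note: NIH/3T3-derived 3T3Gli1-Luc cells carrying a stable Gli1-driven firefly luciferase reporter; series mostly up to about 92 µM; nearly all actives have a fitted effect of over 15% in size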)
Method in brief: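 3T3Gli1-Luc (NIH/3T3 clone, stable Gli1-Luc); 4 hr pre-incubation, then cpd in DMSO 24 hr, 37 C/5% CO2; luciferase reagent 30 min RT; luminescence.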

[2] = qHTS assay to identify small molecule antagonists of the sonic hedgehog signaling (Shh) pathway (AID 1259369; calls by dose curve; note: nearly all actives have a fitted effect of over 45% in size; note: potency is the fitted concentration of half-maximal effect)
Method in brief: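 3T3Gli1-Luc, conditioned-medium-stimulated, 24hr cpd, 37C/5% CO2; Gli1-driven firefly Luc luminescence after 30min RT with luciferase reagent. Cells plated 4hr before cpd.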

[3] = target: Estrogen receptor beta (Homo sapiens) (UniProt Q92731); assay: qHTS assay to identify small molecule agonists of the estrogen receptor beta (ER-beta) signaling pathway (AID 1259377; active = well fitted activation curve with a large enough effect in the signal ratio in the repeat runs, not every such curve was filed as active; the % refers to the signal ratio)
Sequence of Estrogen receptor beta (Homo sapiens) (Q92731 whole entry, looked up): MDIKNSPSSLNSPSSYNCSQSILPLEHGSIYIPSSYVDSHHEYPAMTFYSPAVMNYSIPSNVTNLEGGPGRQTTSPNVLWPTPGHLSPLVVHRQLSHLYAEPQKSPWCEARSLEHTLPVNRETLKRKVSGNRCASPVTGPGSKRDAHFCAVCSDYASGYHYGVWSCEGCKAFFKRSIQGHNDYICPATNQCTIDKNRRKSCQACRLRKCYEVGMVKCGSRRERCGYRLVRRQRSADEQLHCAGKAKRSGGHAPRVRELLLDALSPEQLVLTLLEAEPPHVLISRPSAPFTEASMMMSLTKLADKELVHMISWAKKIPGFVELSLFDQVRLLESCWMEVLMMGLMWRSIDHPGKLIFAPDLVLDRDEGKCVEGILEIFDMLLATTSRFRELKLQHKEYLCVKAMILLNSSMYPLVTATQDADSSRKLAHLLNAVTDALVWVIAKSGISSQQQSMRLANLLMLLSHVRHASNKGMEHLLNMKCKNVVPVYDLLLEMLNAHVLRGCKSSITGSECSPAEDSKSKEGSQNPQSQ
Method in brief: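 In HEK293T cells bearing a UAS-beta-lactamase reporter under ER-beta control, DMSO-delivered compounds were incubated for 16 hr at 37C. Activity was detected as fluorescence 2 hours after LiveBLAzer B/G FRET substrate addition.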

[4] = target: Estrogen receptor beta (Homo sapiens) (UniProt Q92731); assay: qHTS assay to identify small molecule antagonists of the estrogen receptor beta (ER-beta) signaling pathway (AID 1259378; active = well fitted inhibition curve with a large enough effect in the signal ratio in the repeat runs, not every such curve was filed as active; the % refers to the signal ratio)
Method in brief: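 ER-beta-UAS-bla HEK293T cells in 2% charcoal-stripped FBS medium treated with compound plus 1nM final 17-beta-estradiol for 16 hr at 37C. Beta-lactamase reporter read by FRET substrate fluorescence after 2 hours at room temperature.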

[5] = qHTS assay to identify small molecule agonists of the androgen receptor (AR) signaling pathway in the presence of an antagonist - cell viability counter screen (AID 1259379);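 note: MDA-kb2 human breast cancer cells carrying an MMTV luciferase reporter; series mostly up to about 92 µM; nearly all actives have a fitted effect of over 25% in size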
Method in brief: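 Cells: MDA-kb2 (MMTV-luc, AR and GR elements), 3,000/well, 5 hr settle. Added: nilutamide 3.0uM final, then compounds (15 conc.). Incubation: 16 hr, 37C, no CO2. Read-out: CellTiter-Fluor, 1 hr, fluorescence.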

[6] = qHTS assay to identify small molecule agonists of the estrogen receptor beta (ER-beta) signaling pathway - cell viability counter screen (AID 1259380); note: nearly all actives have a fitted effect of over 30% in size
Method in brief: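 HEK293T ER-beta-UAS-bla; 2% CS-FBS; 6 hr pre-plate, 16 hr cpd at 37C/5% CO2; LiveBLAzer read first, then CellTiter-Glo 30 min RT, luminescence.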

[7] = qHTS assay to identify small molecule agonists or antagonists of the thyroid stimulating hormone receptor (TSHR) signaling pathway - wild type cell line counter screen (AID 1259384; calls by dose curve)
Method in brief: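 Wild-type Hek293 cells, 800/well, 18 h at 37C, then compound with Ro20-1724 for 30 min RT. cAMP by HTRF (cAMP-d2/anti-cAMP cryptate), 1 h RT, fluorescence read. 15 concentrations, triplicates.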

[8] = target: Thyrotropin receptor (Homo sapiens) (UniProt P16473); assay: qHTS assay to identify small molecule antagonists of the thyroid stimulating hormone receptor (TSHR) signaling pathway (AID 1259385; calls by dose curve; note: nearly all actives have a fitted effect of over 20% in size)
Sequence of Thyrotropin receptor (Homo sapiens) (P16473 whole entry, looked up): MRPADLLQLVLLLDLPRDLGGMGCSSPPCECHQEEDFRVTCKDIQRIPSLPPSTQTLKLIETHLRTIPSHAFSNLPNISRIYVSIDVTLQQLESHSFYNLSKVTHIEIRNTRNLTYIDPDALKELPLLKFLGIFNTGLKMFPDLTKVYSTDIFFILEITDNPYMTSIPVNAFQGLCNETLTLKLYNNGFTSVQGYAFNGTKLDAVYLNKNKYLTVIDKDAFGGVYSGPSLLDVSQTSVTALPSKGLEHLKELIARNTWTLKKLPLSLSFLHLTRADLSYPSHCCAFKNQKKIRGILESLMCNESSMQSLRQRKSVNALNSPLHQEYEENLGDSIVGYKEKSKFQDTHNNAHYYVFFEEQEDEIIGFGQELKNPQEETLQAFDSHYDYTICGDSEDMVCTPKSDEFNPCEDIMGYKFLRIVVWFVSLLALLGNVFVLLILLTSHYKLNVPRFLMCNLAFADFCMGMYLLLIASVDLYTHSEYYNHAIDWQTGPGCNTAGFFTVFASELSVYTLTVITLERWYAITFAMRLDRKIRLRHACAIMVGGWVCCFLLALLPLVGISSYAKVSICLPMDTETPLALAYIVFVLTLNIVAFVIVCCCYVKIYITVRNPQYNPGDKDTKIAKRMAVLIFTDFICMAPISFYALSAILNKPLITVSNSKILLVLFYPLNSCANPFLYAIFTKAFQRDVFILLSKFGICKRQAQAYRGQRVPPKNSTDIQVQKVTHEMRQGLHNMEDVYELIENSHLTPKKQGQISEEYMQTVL
Method in brief: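 TSHR-HEK293 cells (800/well) plated 18 h, then compounds with Ro20-1724 and TSH at 1.5 ng/mL final, 30 min at room temperature. cAMP quantified by HTRF (cAMP-d2/anti-cAMP-cryptate, 1 h); 15 concentrations in triplicate.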

[9] = qHTS assay to identify small molecule agonists of the estrogen receptor alpha (ER-alpha) signaling pathway in the presence of an antagonist - cell viability counter screen (AID 1259386);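 note: series mostly up to about 92 µM; cells exposed to compounds for 22 h at 37 °C before the viability read; nearly all actives have a fitted effect of over 30% in size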
Method in brief: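 VM7Luc4E2, stripped-serum pre-culture 5 d; 24hr plating; +ICI-182,780 10.0nM final; cpds 15 conc, 22hr, 37C/5% CO2; CellTiter-Fluor added at 21hr, fluorescence 1hr later.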

[10] = qHTS assay to identify small molecule antagonists of the progesterone receptor (PR) signaling pathway - cell viability counter screen (AID 1346798); note: nearly all actives have a fitted effect of over 50% in size; note: potency is the fitted concentration of half-maximal effect
Method in brief: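 ATP content as viability readout: CellTiter-Glo luminescence, 30 min room temperature, in PR-UAS-bla HEK293T cells after 16 hr compound/R5020 treatment at 37C and 5% CO2.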

[11] = qHTS assay to identify small molecule agonists of the progesterone receptor (PR) signaling pathway - cell viability counter screen (AID 1346799; calls by dose curve; note: nearly all actives have a fitted effect of over 45% in size; note: potency is the fitted concentration of half-maximal effect)
Method in brief: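 Cytotoxicity in PR-bla HEK293T cells: 16 h compound, 37C; CellTiter-Glo added post-FRET read; luminescence after 30 min RT.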

[12] = qHTS assay to identify small molecule antagonists of the TGF-beta/Smad signaling pathway - cell viability counter screen (AID 1346824); note: nearly all actives have a fitted effect of over 50% in size
Method in brief: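 SBE-bla HEK 293T cells, incubated overnight, then compound plus 0.25 ng/mL TGF-beta1 (stock added) for 5 hr at 37 C. Viability was read in the same wells by CellTiter-Glo luminescence after 30 min at room temperature.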

[13] = qHTS assay to identify small molecule agonists of the TGF-beta/Smad signaling pathway - cell viability counter screen (AID 1346829); note: top concentration of the series differs between compounds; nearly all actives have a fitted effect of over 45% in size
Method in brief: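 In parallel with the Smad reporter read, viability of HEK 293T cells stably carrying SBE-bla is quantified by ATP luminescence following 5 hr compound treatment.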

[14] = qHTS assay to identify small molecule agonists of the TGF-beta/Smad signaling pathway (AID 1346859; active = well fitted activation curve with a large enough effect in the signal ratio in the repeat runs, not every such curve was filed as active; the % refers to the signal ratio; note: series mostly up to about 77 µM)
Method in brief: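 Stable Smad binding element-beta-lactamase HEK 293T cells; 5 hr compound exposure at 37 C under 5% CO2; 2 hr room-temperature substrate step; fluorescence excited at 405 nm, collected at 460 nm and 530 nm.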

[15] = target: Thyrotropin-releasing hormone receptor (Homo sapiens) (UniProt P34981); assay: qHTS assay to identify small molecule antagonists of the thyrotropin-releasing hormone receptor (TRHR) signaling pathway (AID 1346877; active = well fitted inhibition curve with a large enough effect in the repeat runs, not every such curve was filed as active; note: series mostly up to about 51 µM)
Sequence of Thyrotropin-releasing hormone receptor (Homo sapiens) (P34981 whole entry, looked up): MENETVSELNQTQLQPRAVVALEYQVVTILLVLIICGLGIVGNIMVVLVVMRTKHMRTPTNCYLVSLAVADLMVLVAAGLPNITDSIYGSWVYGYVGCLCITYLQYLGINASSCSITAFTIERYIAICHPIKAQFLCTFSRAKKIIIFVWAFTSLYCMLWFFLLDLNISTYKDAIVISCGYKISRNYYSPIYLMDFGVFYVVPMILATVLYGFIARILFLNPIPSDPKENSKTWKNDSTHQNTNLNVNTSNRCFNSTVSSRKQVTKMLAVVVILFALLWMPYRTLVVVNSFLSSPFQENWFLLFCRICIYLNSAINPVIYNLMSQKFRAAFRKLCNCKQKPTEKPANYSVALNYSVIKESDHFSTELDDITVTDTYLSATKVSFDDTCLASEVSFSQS
Method in brief: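 Intracellular calcium fluorescence, read kinetically every second over 3 min, reports TRH-evoked signalling in HEK293 cells carrying TRHR. Test compounds were added 5 min ahead of a 1 nM TRH challenge.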

[16] = target: Estrogen receptor (Homo sapiens) (UniProt P03372); assay: qHTS assay to identify small molecule agonists of the estrogen receptor alpha (ER-alpha) signaling pathway in the presence of an antagonist (AID 1259383; calls by dose curve; note: top concentration of the series differs between compounds; nearly all actives have a fitted effect of over 15% in size)
Sequence of Estrogen receptor (Homo sapiens) (P03372 whole entry, looked up): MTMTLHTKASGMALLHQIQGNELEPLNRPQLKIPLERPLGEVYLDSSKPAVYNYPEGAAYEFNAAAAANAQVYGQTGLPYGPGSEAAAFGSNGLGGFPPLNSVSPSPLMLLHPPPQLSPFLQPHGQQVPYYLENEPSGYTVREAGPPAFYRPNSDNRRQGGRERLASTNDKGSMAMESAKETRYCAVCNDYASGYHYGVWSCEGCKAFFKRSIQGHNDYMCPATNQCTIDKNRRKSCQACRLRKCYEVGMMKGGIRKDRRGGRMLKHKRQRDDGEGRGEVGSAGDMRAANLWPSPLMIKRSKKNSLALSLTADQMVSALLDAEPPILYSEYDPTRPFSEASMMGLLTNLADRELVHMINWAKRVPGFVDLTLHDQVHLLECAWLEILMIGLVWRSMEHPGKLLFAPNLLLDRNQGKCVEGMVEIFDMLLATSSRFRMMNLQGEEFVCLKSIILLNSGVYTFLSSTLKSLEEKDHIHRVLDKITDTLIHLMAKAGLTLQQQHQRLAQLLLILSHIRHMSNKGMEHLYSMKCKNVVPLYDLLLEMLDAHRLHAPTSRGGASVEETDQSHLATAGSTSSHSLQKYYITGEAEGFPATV
Method in brief: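 VM7Luc4E2, endog. ER-alpha + 4×ERE-luc; charcoal-stripped FBS, phenol red-free, 5 d; 24hr plating; +10.0nM ICI-182,780 (final); cpds 15 conc, 22hr, 37C/5% CO2; ONE-Glo luminescence.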

[17] = target: Progesterone receptor (Homo sapiens) (UniProt P06401); assay: qHTS assay to identify small molecule agonists of the progesterone receptor (PR) signaling pathway (AID 1346784; calls by dose curve; note: nearly all actives have a fitted effect of over 30% in size)
Sequence of Progesterone receptor (Homo sapiens) (P06401 whole entry, looked up): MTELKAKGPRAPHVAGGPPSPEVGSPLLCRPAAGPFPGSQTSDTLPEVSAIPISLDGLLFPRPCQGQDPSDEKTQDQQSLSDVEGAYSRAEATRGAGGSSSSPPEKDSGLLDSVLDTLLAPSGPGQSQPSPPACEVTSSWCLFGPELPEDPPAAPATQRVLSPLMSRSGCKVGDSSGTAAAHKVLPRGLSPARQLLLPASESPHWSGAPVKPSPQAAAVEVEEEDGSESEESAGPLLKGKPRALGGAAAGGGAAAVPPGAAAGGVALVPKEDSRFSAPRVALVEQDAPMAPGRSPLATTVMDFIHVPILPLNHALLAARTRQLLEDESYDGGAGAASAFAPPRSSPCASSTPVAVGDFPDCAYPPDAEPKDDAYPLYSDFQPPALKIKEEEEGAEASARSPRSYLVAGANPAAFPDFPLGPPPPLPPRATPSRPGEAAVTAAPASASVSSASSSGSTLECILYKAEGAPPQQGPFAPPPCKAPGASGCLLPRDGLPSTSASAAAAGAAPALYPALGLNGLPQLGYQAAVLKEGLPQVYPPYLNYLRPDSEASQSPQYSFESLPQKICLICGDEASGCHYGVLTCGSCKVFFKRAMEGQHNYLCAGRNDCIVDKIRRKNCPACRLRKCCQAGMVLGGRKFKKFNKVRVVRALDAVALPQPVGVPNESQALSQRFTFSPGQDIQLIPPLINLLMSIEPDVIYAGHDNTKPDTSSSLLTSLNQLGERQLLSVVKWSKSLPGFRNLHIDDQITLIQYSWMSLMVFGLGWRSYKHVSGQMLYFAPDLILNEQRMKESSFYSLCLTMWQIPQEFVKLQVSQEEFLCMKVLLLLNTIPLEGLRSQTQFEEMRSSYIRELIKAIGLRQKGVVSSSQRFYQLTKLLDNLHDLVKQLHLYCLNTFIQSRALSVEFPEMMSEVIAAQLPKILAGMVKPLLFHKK
Method in brief: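 Using charcoal-stripped serum (2%) to limit endogenous steroids, PR-UAS-bla HEK 293T cells received compounds for 16 hr at 37C after 6 hr plating; beta-lactamase FRET fluorescence was recorded following 2 hr substrate loading at room temperature.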

[18] = target: Progesterone receptor (Homo sapiens) (UniProt P06401); assay: qHTS assay to identify small molecule antagonists of the progesterone receptor (PR) signaling pathway (AID 1346795; active = well fitted inhibition curve with a large enough effect in the signal ratio in the repeat runs, not every such curve was filed as active; the % refers to the signal ratio; note: potency is the fitted concentration of half-maximal effect)
Method in brief: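 Inhibition of R5020-induced (1 nM final) beta-lactamase reporter signal in PR-UAS-bla HEK293T cells was scored by FRET fluorescence after overnight (16 hr) compound treatment.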

[19] = qHTS assay to identify small molecule antagonists of the estrogen receptor beta (ER-beta) signaling pathway - cell viability counter screen (AID 1259382); note: series mostly up to about 92 µM; nearly all actives have a fitted effect of over 55% in size
Method in brief: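 Cells: ER-beta-UAS-bla HEK293T, 2,000/well, 2% CS-FBS, 6 hr settle. Cpd + E2 (1nM final), 16 hr, 37C/5% CO2. Bla FRET substrate 2 hr RT, then CellTiter-Glo 30 min RT, luminescence.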

Row | SMILES | Potency [1] | Potency [2] | outcome [3] | Potency [4] | Potency [5] | Potency [6] | outcome [7] | Potency [8] | Potency [9] | Potency [10] | Potency [11] | outcome [12] | outcome [13] | outcome [14] | outcome [15] | Potency [16] | Potency [17] | Potency [18] | outcome [19]
1 | O=c1[nH]cnc2c1ncn2[C@@H]1O[C@H](CO)[C@@H](O)[C@H]1O | inactive | inactive | inactive | inactive | inactive | inactive | inactive | inactive | inactive | inactive | inactive | inactive | inactive | inactive | inactive | – | – | – | –
2 | FC(F)(F)C(F)(F)C(F)(F)C(F)(F)C(F)(F)C(F)(F)C(F)(F)C(F)(F)Br | inactive | inactive | inactive | inactive | inactive | inactive | inactive | inactive | inactive | inactive | inactive | inactive | inactive | inactive | – | inactive | inactive | inactive | –
3 | CN1CCN(c2c(F)cc3c(=O)c(C(=O)O)cn(CCF)c3c2F)CC1 | inactive | inactive | inactive | inactive | inactive | inactive | inactive | inactive | inactive | inactive | inactive | inactive | inactive | inactive | inactive | inactive | – | – | inactive
4 | CO[C@@]1(NC(=O)CSCC#N)C(=O)N2C(C(=O)O)=C(CSc3nnnn3C)CS[C@@H]21 | inactive | inactive | inactive | inactive | inactive | inactive | – | – | inactive | inactive | inactive | inactive | inactive | inactive | inactive | inactive | inactive | inactive | –
5 | ICCc1ccccc1 | inactive | 16.9 µM (active) | inactive | inactive | inactive | inactive | inactive | inactive | inactive | 59.9 µM (active) | 59.9 µM (active) | inactive | inactive | inactive | – | inactive | – | 59.9 µM (active) | –
6 | Cc1nnc(SCC2=C(C(=O)O)N3C(=O)[C@@H](NC(=O)Cn4cnnn4)[C@H]3SC2)s1 | inactive | inactive | inactive | inactive | inactive | inactive | inactive | inactive | inactive | inactive | inactive | – | inactive | inactive | inactive | inactive | inactive | inactive | –
